Experimental findings from ChEMBL document CHEMBL1961873, “Compounds: GSK PKIS; Assays: Nanosyn kinase panel” (2012) are described below.

“And” between values parts separate entries of the source, which are not always exact repeats. Equal values may be shown once.

Assay [1] concerns Epidermal growth factor receptor (Homo sapiens), P00533 [T790M]. As to conditions: at 1 µM.
Assay [2] deals with Epidermal growth factor receptor (Homo sapiens), P00533 [L858R,T790M]. As to conditions: at 0.1 µM.
For assay [3] the test system is unchanged. As to conditions: at 1 µM.
The target in assay [4] is Ephrin type-A receptor 2 (Homo sapiens) (UniProt P29317). The settings on record: at 0.1 µM.
Chain of Ephrin type-A receptor 2 (Homo sapiens) (P29317 whole entry): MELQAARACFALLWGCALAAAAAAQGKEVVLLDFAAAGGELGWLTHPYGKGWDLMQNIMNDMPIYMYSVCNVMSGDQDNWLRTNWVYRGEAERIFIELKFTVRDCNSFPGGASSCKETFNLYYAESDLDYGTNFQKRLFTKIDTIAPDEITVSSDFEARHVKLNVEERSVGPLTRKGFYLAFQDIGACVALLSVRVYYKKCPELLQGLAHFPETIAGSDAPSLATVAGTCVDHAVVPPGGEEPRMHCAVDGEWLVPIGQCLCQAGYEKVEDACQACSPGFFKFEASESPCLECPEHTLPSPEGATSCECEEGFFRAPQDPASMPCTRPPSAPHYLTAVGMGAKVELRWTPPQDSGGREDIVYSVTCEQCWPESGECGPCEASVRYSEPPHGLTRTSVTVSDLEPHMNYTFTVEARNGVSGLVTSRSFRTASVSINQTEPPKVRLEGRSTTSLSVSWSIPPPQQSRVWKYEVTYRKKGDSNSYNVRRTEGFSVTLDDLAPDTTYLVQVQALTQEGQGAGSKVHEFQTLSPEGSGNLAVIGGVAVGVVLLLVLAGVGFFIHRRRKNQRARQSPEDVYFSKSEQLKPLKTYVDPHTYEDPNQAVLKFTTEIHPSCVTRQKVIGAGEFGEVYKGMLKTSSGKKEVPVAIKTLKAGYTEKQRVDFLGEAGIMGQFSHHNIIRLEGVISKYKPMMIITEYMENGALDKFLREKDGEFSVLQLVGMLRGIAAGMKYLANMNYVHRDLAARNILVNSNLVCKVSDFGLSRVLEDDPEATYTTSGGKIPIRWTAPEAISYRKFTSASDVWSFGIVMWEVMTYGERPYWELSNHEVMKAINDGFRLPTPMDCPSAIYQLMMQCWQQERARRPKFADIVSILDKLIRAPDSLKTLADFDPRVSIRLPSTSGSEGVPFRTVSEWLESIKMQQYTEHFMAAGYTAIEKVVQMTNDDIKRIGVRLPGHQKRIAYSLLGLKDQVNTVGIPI
Assay [5] shares this target. As to conditions: at 1 µM.
Assay [6] deals with T1, Ephrin type-A receptor 3 (Homo sapiens) (UniProt P29320).
T1 sequence (whole entry): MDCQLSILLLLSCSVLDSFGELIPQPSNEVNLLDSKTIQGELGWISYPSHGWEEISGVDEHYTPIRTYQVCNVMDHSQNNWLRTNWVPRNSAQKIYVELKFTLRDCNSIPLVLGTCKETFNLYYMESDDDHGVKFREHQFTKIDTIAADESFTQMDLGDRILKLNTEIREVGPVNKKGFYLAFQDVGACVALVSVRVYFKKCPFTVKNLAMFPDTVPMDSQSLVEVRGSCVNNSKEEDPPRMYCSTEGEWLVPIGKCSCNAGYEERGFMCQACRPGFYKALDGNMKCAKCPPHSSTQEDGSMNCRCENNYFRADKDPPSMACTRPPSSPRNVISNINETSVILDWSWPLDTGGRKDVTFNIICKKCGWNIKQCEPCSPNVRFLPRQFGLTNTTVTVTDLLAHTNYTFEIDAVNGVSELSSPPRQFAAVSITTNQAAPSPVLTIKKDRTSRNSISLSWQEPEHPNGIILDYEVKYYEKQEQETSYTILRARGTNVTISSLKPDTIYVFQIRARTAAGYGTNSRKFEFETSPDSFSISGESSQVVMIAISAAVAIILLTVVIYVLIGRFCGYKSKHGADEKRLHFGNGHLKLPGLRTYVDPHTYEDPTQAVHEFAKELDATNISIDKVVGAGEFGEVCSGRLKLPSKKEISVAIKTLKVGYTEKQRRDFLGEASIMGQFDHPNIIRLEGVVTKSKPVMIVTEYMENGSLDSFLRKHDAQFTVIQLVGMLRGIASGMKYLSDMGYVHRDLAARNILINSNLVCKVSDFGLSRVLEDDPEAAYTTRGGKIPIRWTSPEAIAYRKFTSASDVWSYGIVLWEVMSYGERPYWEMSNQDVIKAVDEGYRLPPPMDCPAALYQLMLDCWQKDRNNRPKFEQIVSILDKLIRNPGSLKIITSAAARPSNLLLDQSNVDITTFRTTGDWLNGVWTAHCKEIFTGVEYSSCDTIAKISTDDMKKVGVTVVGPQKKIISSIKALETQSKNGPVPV
As to conditions: at 0.1 µM.

In assay [7] the target is T1, Ephrin type-A receptor 3 (Homo sapiens). The settings on record: at 1 µM.
For assay [8], the target named is Ephrin type-A receptor 4 (Homo sapiens) (UniProt P54764). As to conditions: at 0.1 µM.
Chain of Ephrin type-A receptor 4 (Homo sapiens) (P54764 whole entry): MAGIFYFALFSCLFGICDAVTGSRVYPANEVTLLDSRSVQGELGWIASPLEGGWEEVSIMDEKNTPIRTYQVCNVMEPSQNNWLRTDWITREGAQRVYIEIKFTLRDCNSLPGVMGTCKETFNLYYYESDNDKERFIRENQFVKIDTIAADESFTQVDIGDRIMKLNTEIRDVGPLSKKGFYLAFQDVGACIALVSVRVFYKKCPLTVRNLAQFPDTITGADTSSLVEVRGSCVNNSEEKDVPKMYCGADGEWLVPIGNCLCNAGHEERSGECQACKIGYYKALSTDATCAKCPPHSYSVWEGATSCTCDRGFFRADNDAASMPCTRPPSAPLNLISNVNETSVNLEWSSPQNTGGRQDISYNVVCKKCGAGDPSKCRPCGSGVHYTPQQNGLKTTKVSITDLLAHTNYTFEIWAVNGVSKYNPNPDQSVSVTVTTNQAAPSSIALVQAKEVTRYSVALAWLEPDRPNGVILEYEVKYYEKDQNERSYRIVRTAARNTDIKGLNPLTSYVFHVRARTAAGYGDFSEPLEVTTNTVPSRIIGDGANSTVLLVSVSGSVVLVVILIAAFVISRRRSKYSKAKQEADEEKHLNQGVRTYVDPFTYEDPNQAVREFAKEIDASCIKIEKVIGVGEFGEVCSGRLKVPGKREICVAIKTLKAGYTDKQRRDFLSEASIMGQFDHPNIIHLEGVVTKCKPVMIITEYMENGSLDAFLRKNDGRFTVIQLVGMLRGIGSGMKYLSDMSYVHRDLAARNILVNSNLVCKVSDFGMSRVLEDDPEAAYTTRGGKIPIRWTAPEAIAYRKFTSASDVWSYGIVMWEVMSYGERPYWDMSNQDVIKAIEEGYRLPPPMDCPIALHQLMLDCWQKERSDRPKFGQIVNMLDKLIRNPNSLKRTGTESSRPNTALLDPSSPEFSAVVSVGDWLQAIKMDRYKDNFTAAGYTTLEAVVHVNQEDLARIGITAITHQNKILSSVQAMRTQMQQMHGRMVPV
The target is the same in assay [9]. The settings on record: at 1 µM.
Assay [10] concerns the target T2, Ephrin type-B receptor 2 (Homo sapiens) (UniProt P29323).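 Also: reported as mean inhibition of EPHB2, from the GSK PKIS dataset.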
T2 sequence (whole entry): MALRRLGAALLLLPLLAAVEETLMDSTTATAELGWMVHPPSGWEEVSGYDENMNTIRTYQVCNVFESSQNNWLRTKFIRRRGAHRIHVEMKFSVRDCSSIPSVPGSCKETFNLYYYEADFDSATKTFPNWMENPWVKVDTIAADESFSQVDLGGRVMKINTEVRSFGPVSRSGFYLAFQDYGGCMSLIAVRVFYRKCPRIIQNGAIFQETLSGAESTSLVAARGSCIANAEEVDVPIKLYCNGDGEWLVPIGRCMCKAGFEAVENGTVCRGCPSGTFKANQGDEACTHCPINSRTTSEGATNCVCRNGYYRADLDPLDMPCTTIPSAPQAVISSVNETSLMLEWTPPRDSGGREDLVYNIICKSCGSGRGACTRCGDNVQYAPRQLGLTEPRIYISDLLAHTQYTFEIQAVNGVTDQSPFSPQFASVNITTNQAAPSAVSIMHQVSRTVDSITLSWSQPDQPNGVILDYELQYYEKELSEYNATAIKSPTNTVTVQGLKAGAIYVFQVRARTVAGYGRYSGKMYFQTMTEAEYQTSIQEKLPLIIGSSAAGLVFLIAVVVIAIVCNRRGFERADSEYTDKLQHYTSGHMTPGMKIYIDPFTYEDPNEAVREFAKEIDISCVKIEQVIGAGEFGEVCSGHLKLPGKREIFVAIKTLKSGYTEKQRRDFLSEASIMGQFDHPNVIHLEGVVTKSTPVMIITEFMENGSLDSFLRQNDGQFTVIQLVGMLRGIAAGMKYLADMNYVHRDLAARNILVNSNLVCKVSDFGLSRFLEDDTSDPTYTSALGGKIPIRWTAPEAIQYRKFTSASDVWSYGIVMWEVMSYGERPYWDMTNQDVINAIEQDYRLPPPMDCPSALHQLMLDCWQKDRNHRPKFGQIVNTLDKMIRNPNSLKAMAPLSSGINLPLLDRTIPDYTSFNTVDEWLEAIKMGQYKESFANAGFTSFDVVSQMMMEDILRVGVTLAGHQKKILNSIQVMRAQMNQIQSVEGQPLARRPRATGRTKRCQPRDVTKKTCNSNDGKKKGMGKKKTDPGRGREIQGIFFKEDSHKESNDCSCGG
As to conditions: at 0.1 µM.

Chain of Epidermal growth factor receptor (Homo sapiens), P00533 [L858R,T790M] (P00533 whole entry T790M/L858R, looked up): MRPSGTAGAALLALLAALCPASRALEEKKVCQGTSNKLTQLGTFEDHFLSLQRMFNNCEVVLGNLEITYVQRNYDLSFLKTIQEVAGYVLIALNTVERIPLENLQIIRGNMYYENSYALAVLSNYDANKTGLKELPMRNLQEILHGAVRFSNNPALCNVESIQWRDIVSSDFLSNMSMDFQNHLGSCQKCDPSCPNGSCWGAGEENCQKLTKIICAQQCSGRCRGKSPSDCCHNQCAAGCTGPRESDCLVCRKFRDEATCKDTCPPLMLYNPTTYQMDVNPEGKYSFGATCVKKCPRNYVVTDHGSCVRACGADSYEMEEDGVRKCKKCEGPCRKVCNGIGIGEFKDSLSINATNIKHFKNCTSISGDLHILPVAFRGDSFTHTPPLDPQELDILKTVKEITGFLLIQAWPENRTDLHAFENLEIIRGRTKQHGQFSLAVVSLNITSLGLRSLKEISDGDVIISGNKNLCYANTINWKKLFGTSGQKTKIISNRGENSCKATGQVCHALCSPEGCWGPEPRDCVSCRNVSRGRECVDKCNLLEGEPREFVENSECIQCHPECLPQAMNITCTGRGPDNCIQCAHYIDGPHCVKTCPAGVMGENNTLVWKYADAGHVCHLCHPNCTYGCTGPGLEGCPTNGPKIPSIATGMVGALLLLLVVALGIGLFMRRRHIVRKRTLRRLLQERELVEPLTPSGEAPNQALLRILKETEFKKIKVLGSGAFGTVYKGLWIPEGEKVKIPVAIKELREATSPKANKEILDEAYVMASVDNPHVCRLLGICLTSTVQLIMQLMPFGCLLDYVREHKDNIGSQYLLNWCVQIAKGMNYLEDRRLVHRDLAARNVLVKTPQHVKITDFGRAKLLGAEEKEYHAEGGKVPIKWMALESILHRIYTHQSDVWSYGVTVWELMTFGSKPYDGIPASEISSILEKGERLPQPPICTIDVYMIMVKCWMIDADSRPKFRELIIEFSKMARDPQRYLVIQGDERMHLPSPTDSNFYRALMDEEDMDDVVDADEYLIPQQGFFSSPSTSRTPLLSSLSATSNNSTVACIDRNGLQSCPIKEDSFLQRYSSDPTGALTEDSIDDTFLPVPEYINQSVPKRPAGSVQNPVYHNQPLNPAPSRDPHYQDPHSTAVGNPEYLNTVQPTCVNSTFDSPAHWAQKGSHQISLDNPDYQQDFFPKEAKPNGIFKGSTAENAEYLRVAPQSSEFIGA
Chain of Epidermal growth factor receptor (Homo sapiens), P00533 [T790M] (P00533 whole entry T790M): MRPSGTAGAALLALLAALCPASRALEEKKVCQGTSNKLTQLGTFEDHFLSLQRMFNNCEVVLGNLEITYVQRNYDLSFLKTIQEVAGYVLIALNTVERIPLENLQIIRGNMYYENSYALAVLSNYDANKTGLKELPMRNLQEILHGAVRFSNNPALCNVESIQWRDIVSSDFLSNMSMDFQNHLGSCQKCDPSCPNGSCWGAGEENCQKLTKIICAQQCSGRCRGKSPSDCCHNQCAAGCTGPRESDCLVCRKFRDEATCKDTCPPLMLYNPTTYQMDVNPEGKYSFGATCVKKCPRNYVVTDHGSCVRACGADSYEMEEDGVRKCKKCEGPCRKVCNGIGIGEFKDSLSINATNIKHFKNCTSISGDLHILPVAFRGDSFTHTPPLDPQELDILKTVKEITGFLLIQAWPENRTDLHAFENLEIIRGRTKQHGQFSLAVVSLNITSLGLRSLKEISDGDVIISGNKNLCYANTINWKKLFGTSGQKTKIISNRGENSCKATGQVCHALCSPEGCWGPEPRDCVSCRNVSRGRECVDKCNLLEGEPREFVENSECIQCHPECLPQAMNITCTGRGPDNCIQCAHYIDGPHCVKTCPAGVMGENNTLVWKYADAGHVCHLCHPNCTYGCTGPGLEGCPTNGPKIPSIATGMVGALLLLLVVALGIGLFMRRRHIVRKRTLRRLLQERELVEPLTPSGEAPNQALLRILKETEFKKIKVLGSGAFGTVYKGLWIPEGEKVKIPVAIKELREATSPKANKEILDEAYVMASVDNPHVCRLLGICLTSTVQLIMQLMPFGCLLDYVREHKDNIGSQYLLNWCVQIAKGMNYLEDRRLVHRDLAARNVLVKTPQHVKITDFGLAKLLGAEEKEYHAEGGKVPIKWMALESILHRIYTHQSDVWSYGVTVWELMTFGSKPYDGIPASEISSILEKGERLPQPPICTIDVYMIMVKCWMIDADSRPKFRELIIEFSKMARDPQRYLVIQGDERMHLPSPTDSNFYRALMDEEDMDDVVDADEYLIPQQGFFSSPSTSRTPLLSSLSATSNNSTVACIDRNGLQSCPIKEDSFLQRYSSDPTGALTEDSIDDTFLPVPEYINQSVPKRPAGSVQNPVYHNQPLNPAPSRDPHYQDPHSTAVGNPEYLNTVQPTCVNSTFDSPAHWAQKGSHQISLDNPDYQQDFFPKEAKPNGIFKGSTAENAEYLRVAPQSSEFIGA

Regarding `CCS(=O)(=O)c1ccc(OC)c(Nc2ncc(-c3cccc(F)c3)o2)c1`, the inhibition amounted to 3.03% in assay [1]; 5.67% in [2]; 2.98% in [3]; 2.15% in assay [4]; 9.85% in assay [5]; 8.12% in [6]. The inhibition in [7] stood at 17%; in [8], 11.3%; in [9], 33.5%; in assay [10], 18.5%.
Take `CS(=O)(=O)CCNCc1ccoc1-c1ccc2ncnc(Nc3ccc(OCc4ccccc4)cc3)c2c1`: the inhibition in [1] is 4.58%; in assay [2] it was -0.19%; in assay [3], -0.52%; in [4], -2.48%; in [5] it was -2.19%; in [6], 0.44%. In addition, the inhibition in assay [7] turned out to be 2.32%; in assay [8], 4.33%; in assay [9], 6.25%; in assay [10], 4.8%.
As for `Cc1cc(O)cc(C)c1/C=C/c1cncc(C(N)=O)c1`, the inhibition in [1] stood at 1.53%; in [2], 0.06%; in assay [3], 1.88%; in assay [4] it was 8.68%; in assay [5], 47.2%; in [6] it was 5.13%. Moreover, the inhibition in [7] was 19.5%; in [8] it was 18.6%; in [9], 69.2%; in [10], 16.3%.
With `CN(c1ccc(NC(=O)NCCN2CCOCC2)cc1)c1ccnc(Nc2ccc(CS(C)(=O)=O)cc2)n1`, the inhibition was 4.33% in [1]; 0.85% in assay [2]; 2.57% in [3]; 2.23% in assay [4]; 2.79% in assay [5]; 4.27% in [6]. Moreover, the inhibition in [7] was 5.54%; in assay [8], 8.57%; in assay [9], 19.6%; in [10] it was 6.47%.
Regarding `CN1CCC(n2cnc(-c3ccc(F)cc3)c2-c2ccnc(NCCO)n2)CC1`, the inhibition was 4.06% in assay [1]; 1.79% in [2]; 5.98% in [3]; 2.31% in [4]; -0.04% in [5]; 5.3% in [6]. Also, the inhibition was 5.33% in assay [7], 7.76% in [8], 14.7% in assay [9] and 8.26% in assay [10].
As to `CS(=O)(=O)Nc1ccc(-c2ccc3c(NC(=O)C4CC4)n[nH]c3c2)cc1`, the inhibition in assay [1] was determined as 0.23%; in [2], 0.3%; in [3] it was 0.93%; in [4], 2.88%; in [5], 1.54%; in [6], 5.15%. For the same molecule, the inhibition is 4.1% in assay [7], 5.41% in assay [8], 1.08% in assay [9] and 9.15% in [10].
For the molecule `COc1cccc(Nc2nccc(-c3cnn4ncccc34)n2)c1`, the inhibition in assay [1] turned out to be 1.13%; in assay [2], 4.75%; in assay [3], 9.99%; in [4] it was 1.1%; in [5] it was 12.2%; in assay [6] it was 4.37%. In addition, the inhibition stood at 8.81% in [7], 9.73% in [8], 36.6% in assay [9] and 9.43% in assay [10].
Consider `CN1CCC(C(=O)Nc2n[nH]c3nc(-c4ccc(O)cc4)c(Br)cc23)CC1`, for which the inhibition was 2.93% and 1.04% in [1]; -0.55% and -2.98% in [2]; 1.4% and -0.59% in assay [3]; -3.15% and 0% in assay [4]; -2.77% and -1.38% in assay [5]; -0.96% and 1.14% in [6]. Moreover, the inhibition in assay [7] is -1.23% and 3.96%; in assay [8] it was 7.94% and 4.03%; in assay [9] it was 10.9% and 9.16%; in [10], 2.8% and -0.98%.
For `Fc1ccc(Nc2nccc(-c3c(-c4ccc(C(F)(F)F)cc4)nn4ncccc34)n2)cc1F`, the inhibition in assay [1] was 0.77%; in assay [2], -1.9%; in assay [3], 0.06%; in assay [4], 2.87%; in assay [5], 0.53%; in assay [6], 2.83%. The inhibition in assay [7] worked out at 3.84%; in assay [8], 5.7%; in [9], 1.99%; in [10] it was 8.38%.
`Cn1c(-c2nonc2N)nc2cnccc21`: the inhibition in assay [1] was 0.67%; in [2] it was -1.07%; in [3], -0.94%; in [4], 1.97%; in assay [5], 1.07%; in [6] it was 6.89%. The inhibition in assay [7] is 4.47%; in assay [8], 7.88%; in [9], 4.19%; in assay [10], 4.59%.
For `CC1(C)CC(n2cnc(-c3ccc(F)cc3)c2-c2ccnc(N)n2)CC(C)(C)N1`, the inhibition in [1] is -1.34%; in assay [2] it was 2.59%; in assay [3] it was 1.85%; in assay [4], -2.86%; in assay [5] it was -2.93%; in assay [6], -0.75%. Moreover, the inhibition was -0.11% in assay [7], 0.35% in assay [8], -1.89% in assay [9] and 0.78% in [10].
`OCCCNc1nccc(-c2c(-c3ccc(F)cc3)nn3cc(C(F)(F)F)ccc23)n1`: the inhibition in assay [1] was -0.33%; in assay [2], -1.34%; in [3], 5.46%; in assay [4], 1.26%; in assay [5] it was 1.9%; in assay [6] it was 2.86%. Further, the inhibition in assay [7] was found to be 3.67%; in assay [8] it was 8.53%; in [9], 13.3%; in [10], 8.48%.
For `CNC(=O)c1sc(-n2cnc3cc(OC)c(OC)cc32)cc1OCc1ccccc1C(F)(F)F`, the inhibition in assay [1] came to 0.02%; in assay [2], 0.49%; in assay [3], 1.43%; in assay [4], 2.6%; in [5], 2.61%; in [6], 3.26%. The inhibition was found to be 7.45% in assay [7], 7.55% in assay [8], 13.2% in assay [9] and 5.44% in assay [10].
Regarding `O=C(O[C@H]1CN[C@H](C#Cc2cc3ncnc(Nc4ccc5c(ccn5Cc5cc(F)ccc5F)c4)c3s2)C1)N1CCOCC1`, the inhibition in assay [1] came out at 50.3%; in assay [2] it was 4.66%; in assay [3], 9.08%; in assay [4], 0.75%; in assay [5] it was 0.06%; in [6] it was 4.84%. The inhibition in assay [7] came out at 4.4%; in [8], 6.87%; in assay [9], 3.19%; in [10] it was 5.25%.
For `O=C(Nc1n[nH]c2nnc(-c3cccnc3)cc12)C1CC1`, the inhibition is -0.7% in [1]; -0.13% in [2]; -0.34% in assay [3]; -3.08% in [4]; -2.73% in assay [5]; -1.3% in [6]. Also, the inhibition was -0.05% in assay [7], 0.83% in assay [8], 2.33% in assay [9] and 0.05% in [10].
